In the library only some 21% were active in any assay of this set; here they are far more common.
Pf growth 96h = P. falciparum growth inhibition at 96 hour, primary screen for plastid delayed-death inhibitors | P. falciparum luciferase reporter growth, 96 h | Potency, µM (titrated, usually from 28.7 µM), usual class: inhibitors | hit rate 6.9% among 320,000 | AID 504834
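Readout is luminescence from an integrated firefly luciferase in P. falciparum. Red cells, 2% hematocrit and 0.05% parasitemia final, were cultured with compound through two parasite generations (96 hours) at 37 C, 5% CO2.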
NS1 inh = blocks influenza NS1 protein function; Potency, µM (doses to about 46.1 µM); hit rate 0.4% among 270,000; AID 2326; calls by dose curve; also: actives are rising curves; nearly all actives have a fitted effect of over 50% in size
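Read-out: OD600 growth recovery of NS1-expressing budding yeast. Cells grown overnight at 30C in -URA glucose medium, washed, resuspended and diluted 1:100 in 2% galactose assay medium, pH 6.0. Same strain lacking NS1 served as positive control.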
Pf growth 48h = inhibits P. falciparum growth in the first generation, 48 h | P. falciparum luciferase growth in erythrocytes, 48 h | Potency, µM (doses to about 28.7 µM), actives largely listed as inhibitors | hit rate 5.9% among 310,000
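First compound was added to culture medium, then infected red cells at 0.1% parasitemia and 2% hematocrit (final). After incubation at 37 C under 5% CO2, luciferase detection reagent was dispensed and light output recorded.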
Cycloheximide cs = affects cycloheximide protein synthesis inhibition readout, counter-screen. AID 2314. hit rate 12% among 300,000. max response, %. cell reporter, cycloheximide protein synthesis inhibition counterscreen; in the data active = max response mostly above about 13%, no sharp cut-off; inactive = mostly below about 14%; also: read at 38.3 µM for the half of the compounds with a filed dose
Shiga inhibitor = blocks Shiga toxin action in Vero cells | Vero cells, Shiga toxin protein synthesis inhibition reporter | inhibition, % at 38.7 µM | hit rate 9.2% among 290,000 | AID 2315; in the data active = inhibition mostly above about 28%, no sharp cut-off; inactive = mostly below about 43%
Numbers stand for hits; i = inactive; ? = inconclusive; nt = no result shown; [ ] = remark or other dose. Unless noted, calls follow the shape of the dose curve; as a rule, active = well fitted inhibition curve with a large enough effect; inconclusive = small, poorly fitted or top-dose-only effect, or another doubt; inactive = no such curve, though single readings can be large or run the other way.

SMILES	Pf growth 96h	NS1 inh	Pf growth 48h	Cycloheximide cs	Shiga inhibitor
CCCn1c(-c2cccnc2Cl)nc2cc(Cl)c(Cl)cc21	?	i	?	i	i
CC(C)CN=CC1=C(O)c2ccccc2C1=O	i	i	i	37	72
O=S(=O)(c1cccc(C(F)(F)F)c1)N1CCN(C(=S)NCc2ccco2)CC1	2.33µM	i	4.65µM	i	i
CC(C)CC(c1nnnn1Cc1ccccc1)N1CCN(C(=O)c2ccco2)CC1 (configuration not stated)	i	i	?	i	i
CSc1ccc(C2c3[nH]c4ccccc4c3CCN2C(=O)c2cc(C)n(C)n2)cc1 (configuration not stated)	i	i	?	34.0	80.8
Cc1ccc(C(=O)Nc2ccccc2N2CCOCC2)cc1S(=O)(=O)N1CCOCC1	?	nt	13.1µM	nt	nt
CCN1/C(=C/C(C)=O)Sc2ccc(OC)cc21	?	i	i	i	i
CCc1cccc(NC(=O)C2CCCN(S(=O)(=O)c3c(C)[nH]c(=O)[nH]c3=O)C2)c1 (configuration not stated)	i	i	i	i	i
O=C(NCC1CCCCC1)c1ccc(F)c(S(=O)(=O)N2CCOCC2)c1	7.38µM	nt	?	nt	nt
O=C(NCc1ccccc1Cl)c1ccc2nc[nH]c2c1	i	i	i	i	i
CC(=O)NN1C(=O)c2ccccc2NC1c1ccccc1O (configuration not stated)	i	i	i[0.00184 µM]	i	i
CC(OC(=O)c1ccc(F)c(S(=O)(=O)N2CCOCC2)c1)C(=O)NCC1CCCCC1 (configuration not stated)	?	nt	i	nt	nt
Cc1cc(C)c2[nH]c(=O)c(CN(Cc3ccc4c(c3)OCO4)Cc3nnnn3C3CCCC3)cc2c1	i	i	12µM	i	i
CCN(c1ccccc1)S(=O)(=O)c1cc(C(=O)Nc2ccccc2Cl)ccc1F	2.9µM	i	i	i	i
COc1ccc(-c2cc(=O)c3ccccc3s2)cc1	i	i	nt	29.0	92.5
CSc1nc2ccc(NS(=O)(=O)c3cccc(Cl)c3Cl)cc2s1	i	i	i	17	i
Cc1cc(-c2nc(C)c(C(=O)NN)s2)no1	i	i	i	i	i
Cc1cc(C)c(S(=O)(=O)c2ccccc2C)c(Cl)n1	i	i	i	i	i
COc1cc2c(cc1NC(=O)C(C)N1CCN(S(=O)(=O)c3ccccc3[N+](=O)[O-])CC1)oc1ccccc12 (configuration not stated)	5.9µM	i	nt	27	55
CCC1=C(OC(=O)N(CC)CC)N2C(=O)OC(=NCCc3c[nH]c4ccccc34)[C@]2(Cc2ccccc2)[C@H]2C1=CC[C@H]1C(=O)N(CC)C(=O)[C@H]12	13µM	i	9.3µM	i	i
O=C(O)c1ccc(-c2c3nc(c(-c4ccc(C(=O)O)cc4)c4ccc([n-]4)c(-c4ccc(C(=O)O)cc4)c4nc(c(-c5ccc(C(=O)O)cc5)c5ccc2[n-]5)C=C4)C=C3)cc1.[Mn+3]	nt	nt	nt	i	i
COc1ncccc1-c1nnn(-c2ccccc2)n1	i	i	i	42.6	54.6
COc1ccc(N(CC(=O)NCC(C)C)S(=O)(=O)c2ccccc2)cc1	i	i	i	i	i
O=S(=O)(c1ccccc1)c1nc(-c2ccc(Cl)cc2)oc1NCCCN1CCOCC1	?	nt	i	nt	nt
Cc1cc(SCC(=O)NN)c2cc(Br)ccc2n1	?	i	14.7µM	i	i
SMILES	Pf growth 96h	NS1 inh	Pf growth 48h	Cycloheximide cs	Shiga inhibitor
O=C(CN(C1CCCCC1)S(=O)(=O)c1ccccc1)NCc1ccco1	4.7µM	i	i	i	i
Cc1ccc(-n2[nH]c(C)c(C=Nc3ccc(S(=O)(=O)N4CCOCC4)cc3)c2=O)c(C)c1	?	i	i	i	i
O=C(CC12CC3CC(CC(C3)C1)C2)NCC(c1ccc(F)cc1)N1CCOCC1 (configuration not stated)	11.7µM	nt	11.7µM	i	i
O=C(Cn1nc(C(=O)O)c2ccccc2c1=O)NC12CC3CC(CC(C3)C1)C2	i	nt	i	i	i
S=C(c1ccc(-c2ccc(Br)cc2)o1)N1CCCCC1	i	i	i	i	i
NC(=S)NC(=O)/C=C/c1ccccc1	2.08µM	nt	i	30.3	65.8
O=C(O)c1cccnc1Nc1ccc(Cl)cc1	?	nt	i	26.5	101.1
Cc1ccc(S(=O)(=O)N(CC(=O)NCc2ccncc2)C2CCCCC2)cc1	8.3µM	i	?	i	i
CC1CC(C)CN(S(=O)(=O)c2ccc(C(C)(C)C)cc2)C1 (configuration not stated)	i	i	?	i	i
Cc1nn(-c2ccccc2)c(Cl)c1/C=N/NC(=O)C1COc2ccccc2O1 (configuration not stated)	i	i	i	i	i
COc1cc(CNc2ncnc3c2[nH]c2ccc(C)cc23)cc(OC)c1	?	i	?	i	i
Cc1nc(N)sc1C(=O)NN	i	i	i	23.1	82.0
COc1cc2c(cc1NC(=O)C(C)N1CCN(S(=O)(=O)c3ccc(C)c(C)c3)CC1)oc1ccccc12 (configuration not stated)	3.3µM	i	nt	i	i
O=C(CN(Cc1ccccc1)S(=O)(=O)c1ccc(Br)cc1)NCc1ccco1	?	i	nt	i	25
CCC1(C)Cc2ccccc2-c2nc3n(c(=O)c21)CCCCC3 (configuration not stated)	i	i	i	i	i
CC(=O)Nc1nc(NC(=O)/C=C/c2ccccc2)n(-c2ccccc2)n1	i	i	?	i	i
O=C(NC1CCN(S(=O)(=O)c2ccc(F)cc2)CC1)c1ccc(F)cc1	12µM	i	i	i	i
CCOC(=O)C1CCCN(Cc2nc(Cc3ccccc3Cl)no2)C1 (configuration not stated)	?	i	i	i	i
CCCc1[nH]n(-c2ccc([N+](=O)[O-])cc2)c(=O)c1C=NCCN1CCNCC1	i	i	i	i	i
O=C(/C=C/c1ccccc1)N1CCN(c2c(Cl)cccc2[N+](=O)[O-])CC1	?	i	i	i	i
O=S(=O)(c1ccc(F)cc1)N1CCN(C(=S)NC2CC2)CC1	?	nt	2.6µM	nt	nt
CCOC(=O)c1ccc2c(c1)C1C=CCC1C(C(=O)OCC)N2 (configuration not stated)	i	i	11.7µM	i	nt
CSCc1ccc(C(=O)Nc2cccc(C)c2C)cc1	i	i	i	48.6	i
O=c1ncn(-c2ccc(F)cc2)c2ncccc12	nt	i	i	i	i
COc1ccc(C(=O)[C@H](Br)[C@H](Br)C(=O)O)cc1	nt	i	nt	nt	nt
SMILES	Pf growth 96h	NS1 inh	Pf growth 48h	Cycloheximide cs	Shiga inhibitor
COc1nn(-c2ccccc2)c(=O)c(Cl)c1Cl	?	i	i	i	i
Cc1ccc(Nc2nc(NCc3ccco3)c3ccccc3n2)cc1	i	nt	i	30	i
O=C(C1CCN(S(=O)(=O)c2ccc(Cl)cc2)CC1)N1CCCC1	i	i	?	i	i
c1ccc(-n2nnc(-c3cccnc3)n2)cc1	i	i	i	41.3	43.8
CNC[C@H](O)c1ccc(OC(=O)C(C)(C)C)c(OC(=O)C(C)(C)C)c1	3.22µM	nt	?	nt	nt
S=C(c1ccc(-c2ccc(Cl)c(Cl)c2)o1)N1CCOCC1	i	i	i	62	96
CCOc1ccc(Nc2nc(N)nc(CSC(=S)N3CCN(c4ccccc4)CC3)n2)cc1	13.1µM	i	11.7µM	i	i
Oc1oc(-c2ccccc2Br)nc1C=Nc1ccc(Br)cn1	i	nt	i	i	i
Oc1oc(-c2ccccc2)nc1/C=N/c1ccccn1	12µM	i	i	i	i

Assay outcomes from PubChem.
